{"source": "PubChem BioAssay (EPA / NIEHS)", "note": "Activity calls are given as the source filed them. Rule for the calls: active = hit-call score of the fitted dose curve at least 0.9, where 1 is the maximum; inactive = score below 0.9."}
{"read-out": "Human Leukocyte Antigen - DR isotype (HLADR), HLA-DRA (gene 3122)", "test": "BSK_BE3C_HLADR: BioMAP Diversity Plus: BE3C Assay for Human Leukocyte Antigen - DR isotype (HLADR) Biomarker Activity (AID 2283032)", "conditions": "primary human bronchial epithelial cells; actives raise or lower the signal", "procedure,_shortened": "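BioMAP BE3C format: human bronchial epithelium, 24 h compound treatment, ELISA detection of HLA-DR, with bidirectional analysis relative to DMSO.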"}
{"compound": "CCS(=O)(=O)c1cccnc1S(=O)(=O)NC(=O)Nc1nc(OC)cc(OC)n1", "outcome": "inactive"}
{"compound": "CCOC1Oc2ccc(OS(C)(=O)=O)cc2C1(C)C", "note": "(centres undefined)", "AC50": "24 µM (active)"}
{"compound": "[2H]C1([2H])[n+]2ccccc2-c2cccc[n+]2C1([2H])[2H]", "outcome": "inactive"}
{"compound": "O=C(O)CCCOc1ccc(Cl)cc1Cl", "outcome": "inactive"}
{"compound": "CC(C)N(C(=O)COc1nnc(C(F)(F)F)s1)c1ccc(F)cc1", "outcome": "inactive"}
{"compound": "O=C(NC(=O)c1c(F)cccc1F)Nc1ccc(OC(F)(F)C(F)OC(F)(F)F)c(Cl)c1", "note": "(centres undefined)", "AC50": "7.82 µM (active)"}
{"compound": "N#Cc1c(Cl)c(Cl)c(Cl)c(C#N)c1Cl", "AC50": "1.7 µM (active)"}
{"compound": "COC(=O)c1ccccc1S(=O)(=O)NC(=O)N(C)c1nc(C)nc(OC)n1", "outcome": "inactive"}
{"compound": "CNC(=O)Oc1cccc(N=CN(C)C)c1", "AC50": "26.6 µM (active)"}
{"compound": "CCN(CC)C(=O)SCc1ccc(Cl)cc1", "outcome": "inactive"}
{"compound": "Clc1ccccc1-c1nnc(-c2ccccc2Cl)nn1", "outcome": "inactive"}
{"compound": "COC(=O)c1ccccc1CS(=O)(=O)NC(=O)Nc1nc(OC)cc(OC)n1", "outcome": "inactive"}
{"compound": "Cc1cc(C)nc(NC(=O)NS(=O)(=O)c2ccccc2C(=O)OC2COC2)n1", "outcome": "inactive"}
{"compound": "CC1(c2ccc(Oc3ccccc3)cc2)OC(=O)N(Nc2ccccc2)C1=O", "note": "(centres undefined)", "outcome": "inactive"}
{"compound": "CCOc1nc(NC)nc(NC(=O)NS(=O)(=O)c2ccccc2C(=O)OC)n1", "outcome": "inactive"}
{"compound": "CCc1ccc(C(=O)NN(C(=O)c2cc(C)cc(C)c2)C(C)(C)C)cc1", "outcome": "inactive"}
{"compound": "O=[N+]([O-])c1c(Cl)c(Cl)c(Cl)c(Cl)c1Cl", "outcome": "inactive"}
{"compound": "CCC(C)(C)C(=O)OC1=C(c2ccc(Cl)cc2Cl)C(=O)OC12CCCCC2", "AC50": "23.5 µM (active)"}
{"compound": "CCC(C)(NC(=O)c1cc(Cl)c(C)c(Cl)c1)C(=O)CCl", "note": "(centres undefined)", "AC50": "13.6 µM (active)"}
{"compound": "COc1nn(CSP(=S)(OC)OC)c(=O)s1", "outcome": "inactive"}
{"compound": "C#CCN1C(=O)COc2cc(F)c(N3C(=O)C4=C(CCCC4)C3=O)cc21", "AC50": "3.97 µM (active)"}
{"compound": "CC(C)(C)C(O)/C(=C\\c1ccc(Cl)cc1Cl)n1cncn1", "note": "(centres undefined)", "AC50": "27.5 µM (active)"}
{"compound": "COP(=O)(OC)OC=C(Cl)Cl", "outcome": "inactive"}
{"compound": "ClC1C(Cl)C(Cl)C(Cl)C(Cl)C1Cl", "note": "(centres undefined)", "outcome": "inactive"}
{"compound": "CC1(C)C(C=C(Cl)Cl)C1C(=O)OC(C#N)c1ccc(F)c(Oc2ccccc2)c1", "note": "(centres undefined)", "outcome": "inactive"}
{"compound": "COP(=S)(OC)Oc1ccc([N+](=O)[O-])cc1", "outcome": "inactive"}
{"compound": "CC[C@H](C)[C@H]1O[C@]2(C=C[C@@H]1C)C[C@@H]1C[C@@H](C/C=C(\\C)[C@@H](O[C@H]3C[C@H](OC)[C@@H](O[C@H]4C[C@H](OC)[C@@H](O)[C@H](C)O4)[C@H](C)O3)[C@@H](C)/C=C/C=C3\\CO[C@@H]4[C@H](O)C(C)=C[C@@H](C(=O)O1)[C@]34O)O2", "note": "(tested in a mixture with another compound)", "AC50": "5.87 µM (active)"}
{"read-out": "Vascular cell adhesion molecule 1 (VCAM1), VCAM1 (gene 7412)", "test": "BSK_4H_VCAM1: BioMAP Diversity Plus: 4H Assay for Vascular cell adhesion molecule 1 (VCAM1) Biomarker Activity (AID 2283033);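 for outcome: cell-surface VCAM-1 protein measured by ELISA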", "conditions": "primary human endothelial cells (HUVEC); actives raise or lower the signal", "procedure,_shortened": "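In this human endothelial (HUVEC) system, biomarker ELISA was run 24 h after compound addition, and total protein in parallel wells was assessed by SRB at 560 nm; DMSO served as negative control.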"}
{"compound": "CCS(=O)(=O)c1cccnc1S(=O)(=O)NC(=O)Nc1nc(OC)cc(OC)n1", "outcome": "inactive"}
{"compound": "CCOC1Oc2ccc(OS(C)(=O)=O)cc2C1(C)C", "note": "(centres undefined)", "outcome": "inactive"}
{"compound": "[2H]C1([2H])[n+]2ccccc2-c2cccc[n+]2C1([2H])[2H]", "outcome": "inactive"}
{"compound": "O=C(O)CCCOc1ccc(Cl)cc1Cl", "outcome": "inactive"}
{"compound": "CC(C)N(C(=O)COc1nnc(C(F)(F)F)s1)c1ccc(F)cc1", "outcome": "inactive"}
{"compound": "O=C(NC(=O)c1c(F)cccc1F)Nc1ccc(OC(F)(F)C(F)OC(F)(F)F)c(Cl)c1", "note": "(centres undefined)", "outcome": "inactive"}
{"compound": "N#Cc1c(Cl)c(Cl)c(Cl)c(C#N)c1Cl", "AC50": "1.16 µM (active)"}
{"compound": "COC(=O)c1ccccc1S(=O)(=O)NC(=O)N(C)c1nc(C)nc(OC)n1", "outcome": "inactive"}
{"compound": "CNC(=O)Oc1cccc(N=CN(C)C)c1", "outcome": "inactive"}
{"compound": "CCN(CC)C(=O)SCc1ccc(Cl)cc1", "outcome": "inactive"}
{"compound": "Clc1ccccc1-c1nnc(-c2ccccc2Cl)nn1", "outcome": "inactive"}
{"compound": "COC(=O)c1ccccc1CS(=O)(=O)NC(=O)Nc1nc(OC)cc(OC)n1", "outcome": "inactive"}
{"compound": "Cc1cc(C)nc(NC(=O)NS(=O)(=O)c2ccccc2C(=O)OC2COC2)n1", "outcome": "inactive"}
{"compound": "CC1(c2ccc(Oc3ccccc3)cc2)OC(=O)N(Nc2ccccc2)C1=O", "note": "(centres undefined)", "AC50": "15.3 µM (active)"}
{"compound": "CCOc1nc(NC)nc(NC(=O)NS(=O)(=O)c2ccccc2C(=O)OC)n1", "outcome": "inactive"}
{"compound": "CCc1ccc(C(=O)NN(C(=O)c2cc(C)cc(C)c2)C(C)(C)C)cc1", "outcome": "inactive"}
{"compound": "O=[N+]([O-])c1c(Cl)c(Cl)c(Cl)c(Cl)c1Cl", "AC50": "19.3 µM (active)"}
{"compound": "CCC(C)(C)C(=O)OC1=C(c2ccc(Cl)cc2Cl)C(=O)OC12CCCCC2", "AC50": "36.6 µM (active)"}
{"compound": "CCC(C)(NC(=O)c1cc(Cl)c(C)c(Cl)c1)C(=O)CCl", "note": "(centres undefined)", "AC50": "10.5 µM (active)"}
{"compound": "COc1nn(CSP(=S)(OC)OC)c(=O)s1", "outcome": "inactive"}
{"compound": "C#CCN1C(=O)COc2cc(F)c(N3C(=O)C4=C(CCCC4)C3=O)cc21", "outcome": "inactive"}
{"compound": "CC(C)(C)C(O)/C(=C\\c1ccc(Cl)cc1Cl)n1cncn1", "note": "(centres undefined)", "AC50": "27.7 µM (active)"}
{"compound": "COP(=O)(OC)OC=C(Cl)Cl", "outcome": "inactive"}
{"compound": "ClC1C(Cl)C(Cl)C(Cl)C(Cl)C1Cl", "note": "(centres undefined)", "outcome": "inactive"}
{"compound": "CC1(C)C(C=C(Cl)Cl)C1C(=O)OC(C#N)c1ccc(F)c(Oc2ccccc2)c1", "note": "(centres undefined)", "outcome": "inactive"}
{"compound": "COP(=S)(OC)Oc1ccc([N+](=O)[O-])cc1", "AC50": "20.1 µM (active)"}
{"compound": "CC[C@H](C)[C@H]1O[C@]2(C=C[C@@H]1C)C[C@@H]1C[C@@H](C/C=C(\\C)[C@@H](O[C@H]3C[C@H](OC)[C@@H](O[C@H]4C[C@H](OC)[C@@H](O)[C@H](C)O4)[C@H](C)O3)[C@@H](C)/C=C/C=C3\\CO[C@@H]4[C@H](O)C(C)=C[C@@H](C(=O)O1)[C@]34O)O2", "note": "(tested in a mixture with another compound)", "AC50": "11.6 µM (active)"}
